# Assay results: ChEMBL document CHEMBL4513216, “Probing the Open Global Health Chemical Diversity Library for Multistage-Active Starting Points for Next-Generation Antimalarials” (ACS Infect Dis, 2020)
# Out of some 69,000 compounds screened, about 8,600 (12%) showed an effect of 50% or more. Shown is part of a subset that was picked to be rich in strong results.
# System: Plasmodium berghei
# Test: Screen against P. berghei liver stage (PbLuc), transformed with Luciferase, at 10uM
# Assay type: functional, HepG2
# Conditions: tested at 10 uM
row,SMILES,INHIBITION [%]
1,COc1cccc(C)c1C(=O)N1CCc2ncnc(NCCO)c2CC1,27.6
2,Cc1cnn(CC(C)NCc2nc(-c3ccco3)no2)c1 (centres undefined),53.5
3,Cc1nc(CNC(=O)N2CCCC(c3ncc[nH]3)C2)sc1C (centres undefined),23.5
4,COc1ccc(CNC(=O)NCCc2nc(C)c(C)s2)cn1,31.2
5,Cc1nc(C2CCCN(C(=O)c3ccnc(N(C)C)c3)C2)no1 (centres undefined),-27
6,CCNc1cc2c(nn1)CCN(C(=O)C1CCc3ccccc31)C2 (centres undefined),11.2
7,O=C(NC1CCCC1)[C@H]1CC[C@@H]2[C@@H](CCN2c2ncc(F)cn2)O1,-9.54
8,O=C(C1CCC1)N1CCC(C2CCN(Cc3ccc(Cl)cc3)C2)CC1 (centres undefined),55.6
9,O=C(c1cnc2ccc(F)cc2c1NCc1ccco1)N1CCCC1,37.2
10,O=C(C1CCC1)N1C[C@H]2CC[C@@H](C1)N(S(=O)(=O)c1ccccc1)C2,-49.3
11,CCn1ccnc1CN1CCN(C(C)C(=O)NCc2ccco2)CC1 (centres undefined),18.6
12,Cc1cnn(CC2CN(CC(=O)NCc3ccc(C)s3)CCO2)c1 (centres undefined),19.4
13,COc1c(Br)c(C(=O)NC2CC2)nn1C,33.3
14,COc1cc(C)nc(N2CCN(C(=O)COCC3CC3)CC2)n1,23.295
15,COc1c(CNCCc2c[nH]c3cc(F)ccc23)c(C)nn1C,70.2
16,Cc1c[nH]c(CN(C)C(C(=O)O)c2c(F)cccc2OC(C)C)n1 (centres undefined),58.2
17,CC(C)CN1CC(O)CN(S(=O)(=O)c2ccccc2)CC1=O (centres undefined),10.1
18,COCCCN1C(=O)CC[C@H]2CN(c3cnc4ccccc4n3)CC[C@H]21,28.5
19,c1ccc(N2CCOC3(CCCN(c4nncs4)C3)C2)nc1 (centres undefined),3.95
20,CCN1CC(C(=O)N2CCc3cc(C(=O)N(C)C)n(C)c3C2)CCC1=O (centres undefined),51.7
21,O=C(O)[C@]12CCCN(CC3CCOC3)C[C@H]1CN(c1ncccn1)C2 (some centres undefined),53.9
22,CC(CS(C)(=O)=O)N(C(=O)Nc1cc(F)ccc1Cl)C1CC1 (centres undefined),3.63

row,SMILES,INHIBITION [%]
1,c1cncc(CN2CC[C@H]3O[C@@H](COCC4CCOCC4)CC[C@H]32)c1,33.4
2,Cc1ccc(OCCN2CCN(Cc3cnn(CCO)c3)CC2)cc1,22.25
3,CC(C)(CN)NS(=O)(=O)c1c(F)cccc1F,-4.62
4,COc1cc2c(cc1CN1CCCCC1CN1CCOCC1)CCC2 (centres undefined),13.9
5,CCN(CC)CC(=O)NCCc1csc(N2CCCC2)n1,9.48
6,Cn1ccc(CN2CCN(CC3CC3)CC2)cc1=O,21.5
7,CN1CCN(c2ccccc2NC(=O)NCCc2ccccc2)CC1,64.3
8,N#Cc1ccc(N2CCC3(CC2)CC(N2CCOCC2)CO3)cc1 (centres undefined),73.2
9,COCc1cc(O)nc(C2CCCN(Cc3ccc(F)cc3)C2)n1 (centres undefined),39.7
10,COc1ccc(O)c(C(=O)NCC2CCCN(C3CCOCC3)C2)c1 (centres undefined),14.3
11,CCn1nc(C)c(CN(Cc2ccccn2)Cc2ccccc2Cl)c1C,50.8
12,Cn1cc(-n2cc3nc(N4CCOCC4)[nH]cc-3c2=O)cn1,-38.7
13,CN(C)c1cc(C(=O)Nc2cccnc2N2CCSCC2)ccn1,2.97
14,CCCc1noc(C2CCCCN2C(=O)CCc2cnn(C)c2)n1 (centres undefined),1.56
15,COc1cccc(-c2n[nH]cc2C(=O)NC(C)CC(=O)O)c1 (centres undefined),42.3
16,CN(CC1CCN(c2ccccc2)C1)c1ccc(Cn2ccnc2)cn1 (centres undefined),74.9
17,O=C(CCCc1ccccc1)Nc1cnc(N2CCOCC2)nc1,-33.3
18,O=C(c1cccc(F)c1)N1CC[C@@H]2CN(c3ncccn3)CCO[C@@H]2C1,48.6
19,COc1cc(N2C[C@H]3CCC[C@@H](CN(C)C4CC4)[C@H]3C2)ncn1,20.6
20,O=C(N1CCCC1)N1CCOCC2(CCN(Cc3cccs3)C2)C1 (centres undefined),66.8
21,CC(=O)NCc1cc(-c2cccs2)n(C2CCCC2)n1,1.74
22,Cc1cc(C2CCC2)nc(N2CCC3(CCNC(=O)CC3)CC2)n1,-32.5

row,SMILES,INHIBITION [%]
1,Cc1ccc(C(=O)N2C[C@@H](N3CCN(C)CC3)[C@H]3OCCC[C@H]32)cn1,10.4
2,CCc1n[nH]c(C2CN(C(=O)c3cc(C(N)=O)cs3)CCO2)n1 (centres undefined),-15.5
3,Cc1n[nH]c(=O)c(C(=O)N2CCN(CCc3cccs3)CC2)c1C,-36.1
4,COCCc1noc(CN2CCOC(Cn3nc(C)cc3C)C2)n1 (centres undefined),14.4
5,CC(C)n1nc(CN2CCCC2=O)c2c1CN(C(=O)c1ccc[nH]1)C2,7.67
6,CC(C)CN1CCC(NC(C)c2ccccc2-n2cccn2)CC1 (centres undefined),89.1
7,CC(C)n1cnnc1CN(C)C(=O)c1cccnc1O,18.6
8,CCCn1nnnc1COc1cc(OC)ccc1C(N)=O,-15
9,Oc1cccc(CN2CCN(C3CCc4ccccc4C3)CC2)c1 (centres undefined),54.8
10,CC(=O)N1CCC(c2cc3c(ncn3C)c(-c3cnn(C)c3)n2)CC1,33.4
11,CN(C)CC(NC(=O)c1ccn(C)c(=O)c1)c1ccccc1 (centres undefined),4.34
12,COc1ccc(Cc2ncc3c(n2)CN(C(=O)C(C)(C)OC)C3)cc1,11.2
13,Cc1n[nH]c(C)c1CCC(=O)N1CCc2c(nc[nH]c2=O)C1,10.7
14,CC(=O)N1CCC(c2cncc(N3CCOCC3)n2)CC1,41.5
15,CCCOC(=O)N1CCc2cccc(S(=O)(=O)N3CCOCC3)c2C1,20.3
16,CC(C)c1nnc2n1CC(CNCc1nc3ccccc3s1)CC2 (centres undefined),43.3
17,CC(c1cccc(F)c1)N1CCN(Cc2nccn2C)CC1 (centres undefined),-39.7
18,CNC(=O)[C@H]1C[C@H]2CN(Cc3ccccc3)C[C@@H]1O2,1.7
19,CC(C)c1cc(C(=O)N2CCN(CC3CC3)[C@@H]3CS(=O)(=O)C[C@@H]32)on1,42.1
20,Cc1nn(C)cc1-c1ccnc(NCCN)n1,59.4
21,O=C(NCC1CCC(c2ccnc3ncnn23)CC1)C1CC1 (centres undefined),21.1
22,CN(C)[C@H]1CCCCN(Cc2cnc(NCc3ccccc3)nc2)C1,57.5

row,SMILES,INHIBITION [%]
1,c1cnnc(N2CCCC(NCc3cccc4c3OCO4)C2)c1 (centres undefined),53.7
2,COCC(C)(O)CNC(=O)c1cc(-c2cc(OC)ccc2OC)nn1C (centres undefined),-43.5
3,O=C(CN1CCCS1(=O)=O)Nc1cccc(COC2CCCCC2)c1,55.5
4,CNc1nc(CNC(=O)Nc2ccccc2C(F)(F)F)cs1,19.4
5,CSc1ncc(C(=O)N2CCC(O)(CN3CCOCC3)C(C)(C)C2)cn1 (centres undefined),40.6
6,CC(C)Cn1c(=O)n(CCCn2cccn2)c2cc(C(=O)O)cnc21,-18.1
7,CCn1nc(C)c2nc(C(C)C)nc(NC)c21,16.8
8,COCC(=O)N1CCCC1(C)c1nc(C)cc(O)n1 (centres undefined),-33.4
9,Cc1cccc(CO[C@@H]2CC[C@H]3[C@H]2OCCN3Cc2cc(C)on2)n1,-46.8
10,N#Cc1ccc(S(=O)(=O)Nc2cnn(C3CCOCC3)c2)cc1,5.51
11,O=C(c1ccc(F)cc1)N1C[C@H]2CCC[C@@]2(COCc2ccccn2)C1,40.9
12,Cc1cc(C)nc(C2(C)CCCN2CCO)n1 (centres undefined),-4.6
13,CC[C@@H](CO)Nc1nccc(-c2c[nH]c3cc(C(=O)OC)ccc23)n1,69.3
14,c1cc(-c2nnn3c2COC(CNCc2nccs2)C3)ccn1 (centres undefined),32.4
15,CNC(=O)c1cccc(CCNS(C)(=O)=O)c1,21.3
16,CCc1noc(CS(=O)(=O)C/C=C/c2ccccc2)n1,12.4
17,O=C(c1ccco1)N1C[C@H]2CCCN(Cc3ccoc3)[C@H]2C1,44.3
18,CC(C)c1ccc(-c2nonc2N)cc1,-15.2
19,COCCC(=O)NCC(O)c1c(F)cccc1F (centres undefined),-2.92
20,Cc1ccc(C)c(NC(=O)c2n[nH]c(-n3cnnc3)n2)c1,36.3
21,Cc1nc(C)n(CCNC(=O)C2(C)CC(c3ccccc3)=NO2)n1 (centres undefined),23
22,O=C(N[C@H]1CCCC[C@@H]1O)c1ccc(-c2nc3ccccc3[nH]2)cc1,14.5

row,SMILES,INHIBITION [%]
1,Nc1cc(CCC2CN(Cc3ccc4cc[nH]c4c3)CCO2)ccn1 (centres undefined),78.2
2,NC(=O)C(NC(=O)COC1CCCC1)c1ccccc1 (centres undefined),45.3
3,CCOC(=O)CN1CCC(NC(=O)OC(C)(C)C)CC1,32.3
4,Cc1cc(C)n(CC(=O)N(C)Cc2csc(-c3cccs3)n2)c(=O)n1,38.5
5,CC(C)CC(O)C1CCN(Cc2ccc(N(C)C)nc2)CC1 (centres undefined),10.6
6,CC(=O)NCCNC(=O)CN1CCOC(Cn2cccn2)C1 (centres undefined),9.29
7,Cc1cc(CNC(=O)C(c2ccc(F)cc2)N(C)C)n[nH]1 (centres undefined),37.3
8,CC[C@H](C)[C@H](N)C(=O)N1CC(=O)c2sc(Nc3ccc(F)cc3)nc2C1,14.5
9,COc1ccc(CCC(=O)N2CCCC(n3cncn3)C2)cc1 (centres undefined),-7.35
10,CN1CCC(c2cccc(NCc3ccncc3)n2)CC1,-2.09
11,CNC(=O)CN1CCC(OCc2ccc(Cl)c(Cl)c2)CC1,65.6
12,CC(C)(C)Oc1ccccc1CNC(=O)C1CCCOC1 (centres undefined),29.8
13,Cc1nn(C)c(N(C)C)c1CNC(C)c1cccc(OC(C)C)c1 (centres undefined),27.4
14,CCC(=O)N1CCC(Cc2cc(Nc3ncccn3)ncn2)CC1,49.6
15,N#CC1Sc2nnc(-c3ccccc3Br)n2N=C1N (centres undefined),16.2
16,Cc1ccc(C(=O)Nc2ccc(N3CCC(O)CC3)c(C#N)c2)s1,17.6
17,CCn1nc(C)c(CCNC(=O)C2CCCN(C3CCCC3)C2)c1C (centres undefined),-23.4
18,COCc1nc(C(=O)N2CCCC2c2ccc(OC)cc2)cs1 (centres undefined),46.2
19,CC(C)(C)OCCN1CCCC1c1nc(Cc2ccc(F)cc2)no1 (centres undefined),10.6
20,Cc1cc2ccccc2n1CC(=O)N[C@@H](C)C(=O)O,4.93
21,Cc1nc(C)n(CC2CN(Cc3nccs3)Cc3nccn3C2)n1 (centres undefined),8.03
